# Source: the supplement of paper PMC6555819
# Key:
# Experiment in all cases: PBM binding z-score (relative to random genomic background probes); higher = stronger binding; sequences stand for … in GC…GCGATTGACAGCGTAGAATGAAGG
# [1] = system: FXR:RXRa (NR concentration 270 nM, RXRa partner concentration 90 nM)
# Method in brief: (§1)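 Custom Agilent 4×180K protein-binding microarrays carried double-stranded probes, each with a 34-nt variable region. These regions held direct-repeat seeds, single-nucleotide variants, half-site ablations and random human genomic background sequences. Ligand-free nuclear receptor dimers were incubated on the arrays for 1 h, antibodies against each partner (one per run) detected binding, and scanned fluorescence was regression-normalized. Binding z-scores take the random background probes as reference.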
# [2] = system: LXRa:RXRa (NR concentration 270 nM, RXRa partner concentration 90 nM)
# Method in brief: as §1
# [3] = system: LXRa homodimer (NR concentration 270 nM)
# Method in brief: as §1
# [4] = system: LXRb:RXRa (NR concentration 270 nM, RXRa partner concentration 90 nM)
# Method in brief: as §1
# [5] = system: LXRb homodimer (NR concentration 270 nM)
# Method in brief: as §1
# [6] = system: PPARa:RXRa (NR concentration 270 nM, RXRa partner concentration 90 nM)
# Method in brief: as §1
# [7] = system: PPARg:RXRa (NR concentration 180 nM, RXRa partner concentration 90 nM)
# Method in brief: as §1
# [8] = system: PPARg:RXRa 270nM:90nM, anti-RXR (NR concentration 270 nM, RXRa partner concentration 90 nM)
# Method in brief: as §1
# [9] = system: PPARg:RXRa 30nM:10nM, anti-RXR (NR concentration 30 nM, RXRa partner concentration 10 nM)
# Method in brief: as §1
# [10] = system: PPARg:RXRa 90nM:30nM, anti-RXR (NR concentration 90 nM, RXRa partner concentration 30 nM)
# Method in brief: as §1
# [11] = system: PPARg:RXRa DBDmut IVT, anti-RXR (DBD mutation: RXRa K156A/R161A, NR concentration 270 nM, RXRa partner concentration 90 nM)
# Method in brief: as §1
# [12] = system: PPARg:RXRa IVT, anti-PPARg (NR concentration 270 nM, RXRa partner concentration 90 nM)
# Method in brief: as §1
# [13] = system: PPARg DBDmut:RXRa IVT, anti-PPARg (DBD mutation: PPARg1 K132A/R137A, NR concentration 270 nM, RXRa partner concentration 90 nM)
# Method in brief: as §1
# [14] = system: PPARg DBDmut IVT, anti-PPARg (DBD mutation: PPARg1 K132A/R137A, NR concentration 270 nM)
# Method in brief: as §1
# [15] = system: PPARg homodimer (NR concentration 180 nM)
# Method in brief: as §1
# [16] = system: PXR:RXRa (NR concentration 270 nM, RXRa partner concentration 90 nM)
# Method in brief: as §1
# [17] = system: PXR homodimer (NR concentration 270 nM)
# Method in brief: as §1
# [18] = system: RARa:RXR (NR concentration 270 nM, RXRa partner concentration 90 nM)
# Method in brief: as §1
# [19] = system: RARa homodimer (NR concentration 270 nM)
# Method in brief: as §1
# [20] = system: RARb:RXRa (NR concentration 270 nM, RXRa partner concentration 90 nM)
# Method in brief: as §1
Sequence,PBM binding z-score [1],PBM binding z-score [2],PBM binding z-score [3],PBM binding z-score [4],PBM binding z-score [5],PBM binding z-score [6],PBM binding z-score [7],PBM binding z-score [8],PBM binding z-score [9],PBM binding z-score [10],PBM binding z-score [11],PBM binding z-score [12],PBM binding z-score [13],PBM binding z-score [14],PBM binding z-score [15],PBM binding z-score [16],PBM binding z-score [17],PBM binding z-score [18],PBM binding z-score [19],PBM binding z-score [20]
TTACCAAGGTGAAGGCCGTTGATCCCTCTGTAGA,0.294,0.227,-0.606,0.138,-0.941,1.33,0.354,1.33,0.659,0.916,1.67,2.18,-0.266,0.1,0.061,0.0988,-0.493,0.33,-0.621,1.34
AGAACGAGGGCACGCTGAGTAGATAGCAGAGTAG,0.37,0.529,-0.626,0.201,-0.892,2.15,2.28,1.87,0.547,1.18,4.04,3.83,1.29,0.195,0.114,0.201,-0.149,0.712,-0.354,2.4
AGAATGAGGGTATACGTAGATCAGGGAAGAAAGT,0.101,0.0157,-0.0552,-0.0551,-0.229,0.333,0.755,0.72,0.337,0.51,2.6,0.629,0.622,0.525,0.231,0.14,0.655,0.0305,-0.0376,0.267
TGTGCTAGGTCAGTTGGTCAGCTAACGAGCTGCC,0.928,0.621,-0.546,-0.0513,0.565,1.23,0.656,1.19,-0.306,0.746,1.29,3.02,-0.307,0.199,0.18,0.0475,-0.625,0.36,-0.296,3.26
AGAATGAGGTTACCAAAGATCAGGGTAACGCTTG,2.45,6.27,-0.1,3.22,-0.278,3.65,2.8,3.14,1.16,2.54,4.2,3.74,1.58,0.777,1.01,1.83,-0.213,2.59,-0.485,2.2
CAAACTAGTTCACAGAGGTCAAAGTCCGTGCGTA,5.85,6.23,7.12,5.68,2.36,5.3,3.87,5.02,2.33,4.18,2.43,3.25,0.945,0.72,4.3,7.16,14.3,7.22,2.73,4.46
CCTACTGGGACATTCAGAGGTCATTGATCATATG,3.08,4.71,7.13,4.05,1.06,3.74,2.3,3.13,0.845,2.31,4.26,3.96,0.709,0.697,3.07,5.15,3.43,4.96,1.35,3.11
